Screen size: about 4,500 compounds; about 200 (4.4%) were called active.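 The calls were made as follows: active = cell survival measured by absorbance rises more than 2.5-fold over infected cells without compound; inactive = the rest.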 What follows is part of a selection rich in actives, with near analogues and random picks from the rest.

45 compounds from PubChem BioAssay AID1259312 (Keith Lab, Institute of Cancer Science, University of …, 2017) can be followed below.

A short description of the test: survival after telomere uncapping, modulators, primary screen, cell-based (AID 1259312).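 Also: virus expresses mutant telomerase RNA that uncaps telomeres and kills cells; compound added 2 days after infection so exposure lasts 3 days.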 The conditions noted are these: HCT116 + Ad-hTR-mut, MTT, 5 d; at 10 µM, stronger effect = higher value.
As for `N/N=C(\N)c1nonc1N`, the fold change is 3.99 (active).

On to `CCC1CN2CCC1CC2C(O)c1ccnc2ccc(OC)cc12` (stereo not given), for which the fold change was 1.15 (inactive).

Consider `CCNc1nc(Cl)nc(NCC)n1`, for which the fold change was 2.5 (active).

With `N#CC(C#N)=Cc1c2ccccc2cc2ccccc12`, the fold change was 3.81 (active).

Turning to `C[C@]12CC[C@H](O)C[C@@H]1CC[C@@H]1[C@@H]2CC[C@]2(C)C(=O)CC[C@@H]12`, the fold change was 1.18 (inactive).

As for `CCNCCNc1ccc([N+](=O)[O-])c2cccnc12`, the fold change was -2.62 (inactive).

With `Clc1ccc2c(N3CCNCC3)ccnc2c1`, the fold change was -2.13 (inactive).

Consider `CN1CCN(c2ccc([N+](=O)[O-])c3cccnc23)CC1`, for which the fold change was -1.27 (inactive).

Consider `COC(=O)C(N)CCCN=C(N)N[N+](=O)[O-]` (stereo not given), for which the fold change was -1.4 (inactive).

`COc1cc2c(cc1O)CCNC2C` (stereo not given): the fold change is 4.6 (active).

Consider `O=C1C[C@@H]2OCC=C3CN4CC[C@]56c7ccccc7N1[C@H]5[C@H]2[C@H]3C[C@H]46`, for which the fold change was -1.27 (inactive).

Turning to `CC1CN(c2ccc([N+](=O)[O-])cc2[N+](=O)[O-])CCN1` (stereo not given), the fold change is 2.15 (inactive).

For `O=[N+]([O-])c1ccc(NCCO)c2cccnc12`, the fold change is -1.59 (inactive).

Consider `NC1(Cc2ccc(Cl)cc2)CC1`, for which the fold change is -2.29 (inactive).

Regarding `CC1CN(c2ccccc2[N+](=O)[O-])CCN1` (stereo not given), the fold change was 1.8 (inactive).

For the compound `CN1CCN(c2ccc([N+](=O)[O-])cc2Cl)CC1`, the fold change was -1.02 (inactive).

For `CCOC(=O)c1c(NC(=O)C2C(C)(C)C2(C)C)sc2c1CCC2`, the fold change was -1.33 (inactive).

As to `O=[N+]([O-])c1ccc(Cl)c2nonc12`, the fold change is -8.7 (inactive).

On to `O=[N+]([O-])c1ccc(N2CCNCC2)c2cccnc12`, for which the fold change was -1.29 (inactive).

`CN1CCN(c2ccc([N+](=O)[O-])c(N3CCN(C)CC3)c2)CC1`: the fold change was -1.49 (inactive).

For the compound `C[C@]12CC[C@H]3[C@@H](CC[C@]4(O)C[C@@H](O)CC[C@]34C=O)[C@@]1(O)CC[C@@H]2C1=CC(=O)OC1`, the fold change is -23.3 (inactive).

In the case of `O=[N+]([O-])c1ccc(NCCO)c2ncccc12`, the fold change is 2.89 (active).

On to `Nc1nonc1[N+](=O)[O-]`, for which the fold change was 1.03 (inactive).

Regarding `C#CCSc1nc2ccccc2c(=O)n1-c1ccccc1`, the fold change is -2.72 (inactive).

As for `Cc1cc(C)c(C)c(C=C(C#N)C#N)c1C`, the fold change is 1.51 (inactive).

Turning to `COc1ccc(CC2NCCc3cc(OC)c(OC)cc32)cc1OC` (stereo not given), the fold change is -2.4 (inactive).

As to `COC(=O)Nc1nc2ccccc2[nH]1`, the fold change is -8.68 (inactive).

`CCc1cc(CC)c(C=C(C#N)C#N)c(CC)c1`: the fold change was 1.07 (inactive).

As for `N#CC1=C(N)Oc2c(c(=O)oc3ccccc23)C1c1cccc2ccccc12` (stereo not given), the fold change was -1.29 (inactive).

Turning to `N#Cc1c(/N=C/c2c(O)n(Cc3ccco3)c(=O)[nH]c2=O)sc2c1CCCC2`, the fold change result was “inactive”.

Regarding `CCc1nnc(NC(=O)CCl)s1`, the fold change is 1.66 (inactive).

Regarding `COc1cc2c(cc1OC)C(C)NCC2` (stereo not given), the fold change is 1.05 (inactive).

Turning to `COCc1c(C)cc(C)c(C=C(C#N)C#N)c1C`, the fold change is -1.04 (inactive).

Regarding `O=C(CCl)NCc1ccco1`, the fold change was 1.2 (inactive).

Consider `Nc1nonc1-c1nn[nH]n1`, for which the fold change was -1.38 (inactive).

As to `Cc1cc(C)[n+]2cc(Br)ccc2n1`, the fold change is 1.21 (inactive).

On to `O=c1[nH]c(=O)n(Cc2ccco2)c(O)c1C=NCc1cccs1`, for which the fold change entry is “inactive”.

In the case of `O=C(CCl)Nc1ccccn1`, the fold change is -1.43 (inactive).

On to `CC1CN(c2ccc([N+](=O)[O-])c(N3CCOCC3)c2)CCN1` (stereo not given), for which the fold change is -1.03 (inactive).

With `CC(=O)OC1CCC2(C)C3CCC4(C)C(CC[C@]4(OC(C)=O)C(C)OC(C)=O)C3CC[C@H]2C1` (stereo not given in full), the fold change is 3.25 (active).

In the case of `COc1cc2c(cc1OC)C13CCN4CC5=CCOC6CC(=O)N2C1C6C5CC43` (stereo not given), the fold change is 3.18 (active).

As to `O=[N+]([O-])c1ccc(N2CCOCC2)cc1Cl`, the fold change is 4.62 (active).

Consider `CC1CN(c2ccc([N+](=O)[O-])c3cccnc23)CC(C)N1` (stereo not given), for which the fold change was 3.89 (active).

As to `CC1(C)C(C(=O)Nc2cc(Br)c(Br)c(Br)c2)C1(C)C`, the fold change is -1.03 (inactive).

Turning to `CCCCc1ccc(C=C(C#N)C#N)s1`, the fold change is -1.17 (inactive).
